# According to PubChem BioAssay (NCATS):
# Inconclusive results are not listed. Activity calls are given as the source filed them. Calls come from the whole dose curve; as a rule, active = well fitted cell-killing curve with a large enough effect; inconclusive = small, poorly fitted or top-dose-only effect; inactive = flat fitted curve, though single readings scatter.
# Assay: Identifying Small Molecule Inhibitors of Pancreatic Cancer Stem Cells (SN12C, Adherent) (AID 1259358);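 note: cell survival measured after 48 h of compound exposure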
# Conditions: viability/growth inhibition; series mostly up to 46.1 µM; viability (percent of control): at the top concentration
# Excerpt: Progenitor-like cancer cells, often referred to as cancer stem cells (CSC), are believed to be the drivers of therapeutic resistance and rapid recurrence. CSCs are postulated to reside in specific niches characterized by low oxygen tension, limited nutrient supply, and high redox load. Selectively targeting CSC, alone or in combination with cytotoxic agents, as a means to produce durable remissions is an appealing concept. Modeling these cells in in vitro setting is an important step in finding new therapies and/or targets. Multiple reports highlight that forcing cells in culture into 3-dimensionaly architectures (spheroids) re-establishes key progenitor-like transcriptional signatures. Pancreatic cancer is among the diseases with the most dismal outlook which is driven, largely, by recurance following front-line therapies. […] In hopes of deriving new insight into the targeting of these pancreatic CSCs we examined three established pancreatic cancer cell lines in cytotoxicity assays versus a collection of approved and investigational drugs. Importantly, we screened these lines as traditional monolayer (2D) and spheroid (3D) formats to gain an appreciation of agents with differential activity.
# Multicellular tumor spheroids from Panc1, MiaPaCa-2, and the primary low-passage tissue culture line SB.06 were seeded in stem cell media (SCM) in nonadherent 6-well plates coated with hydrogel (Corning Life Sciences, Chelmsford, Mass) and pancreatic spheres generated for 14 days before screening. Cells were seeded into 1536-well solid-bottom white tissue culture treated Greiner Bio One Plates (789173-F) using a MultiDrop Combi (Thermofisher Scientific) dispenser and a small sterile cassette. One column was media alone to be used as a :"no cells" control. The plates were then covered with sterilized stainless steel gasketed lids from Kalypsys. After allowing cells to attach for 4 hours, 23 nL of test compound or control (negative control DMSO and positive control 9.2 uM Bortezomib-final) were added from a 1536-well polypropylene compound source plate to each well using a 1536 head pin tool from Kalypsys. Cells were then incubated for 48 hours at 37C, 95% relative humidity and 5% CO2. After 48 hours, plates were removed from the incubator and 3 uL of CellTiter-Glo (Promega) was added using an Aurora Flying Reagent Dispenser Bioraptor. Plates were incubated at room temperature for 10 minutes prior to reading the luminescence on the Viewlux (PerkinElmer). The relative luciferase units are used to calculate the percent activity using the activity of DMSO in the cells and no cells columns for normalization of no inhibition and full inhibition respectively.
# Potency is the fitted concentration of half-maximal effect.
SMILES,Potency,viability (percent of control)
CN(C)C1CCN(C(=O)c2ccc(NC(=O)Nc3nc(N4CCOCC4)nc(N4CCOCC4)n3)cc2)CC1,0.0074 µM (active),–
CC(C)(C(=O)NCC(F)(F)C(F)(F)F)C(=O)N[C@@H]1C(=O)Nc2ccccc2-c2ccccc21,–,108% (inactive)
O=C(O)c1ccc(-c2cc3cccnc3c(-c3ccc4nonc4c3)n2)cc1,–,102% (inactive)
N#Cc1ccc(NC(=O)Nc2ccccc2Br)c2n[nH]nc12,–,100% (inactive)
Clc1ccc(-c2nc3sccn3c2C=NOCc2ccc(Cl)c(Cl)c2)cc1,–,105% (inactive)
OC[C@H]1O[C@@H](n2cnc3c2NC=NC[C@@H]3O)C[C@H]1O,–,95.6% (inactive)
COc1cccc2c1CCCC2CCCN1CCN(C2CCCCC2)CC1 (stereo unspecified),16.6 µM (active),–
O=C1C(Cl)=C(NCCN2CCOCC2)C(=O)c2ncccc21,6.62 µM (active),–
COc1cc(N2CCC(N3CCN(C)CC3)CC2)ccc1Nc1ncc(Cl)c(Nc2ccccc2S(=O)(=O)C(C)C)n1,18.7 µM (active),–
COc1ccc(C2CC(c3ccccc3)=NN2c2ccc(S(N)(=O)=O)cc2)cc1 (stereo unspecified),–,114% (inactive)
O=C(N[C@@H](c1ccccc1)[C@@H]1CCCCN1)c1cccc(C(F)(F)F)c1Cl,–,111% (inactive)
CN1CCN(CCOc2cc(OC3CCOCC3)c3c(Nc4c(Cl)ccc5c4OCO5)ncnc3c2)CC1,1.87 µM (active),–
CC(C)(C)c1cc(C(=O)O)c(NC(=O)Nc2ccc3[nH]ncc3c2)s1,–,108% (inactive)
COc1cc2ncnc(-n3nc(-c4ccccn4)nc3N)c2cc1OC,5.9 µM (active),–
O=C(O)CCC1CCC(c2cc(F)ccc2F)(S(=O)(=O)c2ccc(Cl)cc2)CC1 (stereo unspecified),–,110% (inactive)
CS(=O)c1ccc(-c2nc(-c3ccc(F)cc3)c(-c3ccncc3)[nH]2)cc1 (stereo unspecified),–,95.4% (inactive)
CC1=C(/C=C/C(C)=C/C=C/C(C)=C/C(=O)Nc2ccc(O)cc2)C(C)(C)CCC1,–,78.7% (inactive)
CO[C@H]1C=CC=C(C)C(=O)NC2=CC(=O)C(NCCN(C)C)=C(C[C@@H](C)C[C@H](OC)[C@@H](O)[C@@H](C)C=C(C)[C@@H]1OC(N)=O)C2=O,0.0935 µM (active),–
CO[C@H]1C[C@@H]2CC[C@@H](C)[C@@](O)(O2)C(=O)C(=O)N2CCCC[C@@H]2C(=O)O[C@H]([C@H](C)C[C@@H]2CC[C@H](OCCO)[C@H](OC)C2)CC(=O)[C@H](C)C=C(C)[C@@H](O)[C@@H](OC)C(=O)[C@H](C)C[C@H](C)C=CC=CC=C1C,18.7 µM (active),–
COc1ncc(-c2ccc3nccc(-c4ccnnc4)c3c2)cc1NS(=O)(=O)c1ccc(F)cc1F,–,86.8% (inactive)
CO[C@@H](C(=O)N1Cc2[nH]nc(NC(=O)c3ccc(N4CCN(C)CC4)cc3)c2C1)c1ccccc1,0.743 µM (active),–
CC(C)(C)COc1ccc(-n2cc(C(=O)O)cn2)cc1C#N,–,96.4% (inactive)
CC(=O)N(C)C1(c2ccccc2)CCN(CCC[C@]2(c3ccc(Cl)c(Cl)c3)CCCN(C(=O)c3ccccc3)C2)CC1,20.9 µM (active),–
CC(C)(C)C(=O)Oc1ccc2c(c1)nc(NC(=O)c1cccc([N+](=O)[O-])c1)n2CCCO,–,89.9% (inactive)
CCOC(CN1C(=O)[C@](CC(=O)Nc2ccc(C)cc2)(NC(=O)Nc2ccc(C)cc2)c2ccccc21)OCC,23.5 µM (active),–
c1ccc2c(-c3cnn4cc(-c5ccc(N6CCNCC6)cc5)cnc34)ccnc2c1,26.4 µM (active),–
